Results filed as inconclusive are left out. Calls of active or inactive are those of the source. Unless noted, calls follow the shape of the dose curve; as a rule, active = well fitted curve in the direction sought with a large enough effect in the repeat runs; inconclusive = weak or mixed curves; inactive = no such curve, though single readings can be large; an effect the other way counts as inactive or inconclusive.
Assays:
[1] = qHTS assay to test for compound auto fluorescence at 535 nm (green) in HEK293 cells (AID 720680)
[2] = qHTS assay to test for compound auto fluorescence at 460 nm (blue) in HEK293 cell free culture (AID 720681)
Method in brief: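 Test compounds were pinned into cell-free culture medium (DMEM with 10% FBS) and fluorescence was read directly at Ex/Em 405/460 nm. Signals were expressed as fluorescence equivalents of triamterene, with DMSO vehicle as control.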

[3] = qHTS assay to test for compound auto fluorescence at 535 nm (green) in HEK293 cell free culture (AID 720682)
Method in brief: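 Each library compound, or DMSO control, is added by pintool to medium alone, comprising DMEM and 10% FBS. Emission at 535 nm following 485 nm excitation is quantified against fluorescein.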

[4] = qHTS assay to test for compound auto fluorescence at 590 nm (red) in HEK293 cell free culture (AID 720683)
Method in brief: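 Tox21 10K library compounds were pinned into cell-free DMEM with 10% FBS and fluorescence was read at excitation 540 nm. Activity is expressed as Rose Bengal sodium equivalency.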

[5] = qHTS assay to test for compound auto fluorescence at 590 nm (red) in HepG2 cell free culture (AID 720684)
Method in brief: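 Readout: intrinsic compound fluorescence at 590 nm emission after 540 nm excitation, scaled to Rose Bengal sodium. Matrix was cell-free MEM with 10% FBS; DMSO vehicle wells served as control.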

[6] = qHTS assay to test for compound auto fluorescence at 460 nm (blue) in HepG2 cell free culture (AID 720685)
Method in brief: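 Cell-free plates of MEM plus 10% FBS received 23 nL compound or DMSO vehicle; blue-channel (405/460 nm) intensity scored against triamterene as reference fluorophore.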

[7] = qHTS assay to test for compound auto fluorescence at 535 nm (green) in HepG2 cell free culture (AID 720686)
[8] = qHTS assay to test for compound auto fluorescence at 460 nm (blue) in HepG2 cells (AID 720687)
Method in brief: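 Cells (2,000/well in MEM with 10% FBS) attached overnight at 37 C, then were exposed to compound or DMSO for 1 hr at 37 C, 5% CO2. Fluorescence read at Ex/Em 405/460 nm, expressed as triamterene-equivalent signal.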

[9] = biological target: Glucocorticoid receptor (Homo sapiens) (UniProt P04150); assay: qHTS assay to identify small molecule agonists of the glucocorticoid receptor (GR) signaling pathway (AID 720691; active = well fitted activation curve with a large enough effect in the signal ratio in the repeat runs, not every such curve was filed as active; the % refers to the signal ratio)
Method in brief: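 Compounds in DMSO, alongside positive controls, were added to GR-bla HeLa reporter cells and incubated 18 h at 37 C; GRE-driven beta-lactamase was detected by fluorescence after 2 h with FRET substrate at room temperature.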

[10] = biological target: Glucocorticoid receptor (Homo sapiens) (UniProt P04150); assay: qHTS assay to identify small molecule antagonists of the glucocorticoid receptor (GR) signaling pathway (AID 720692; active = well fitted inhibition curve with a large enough effect in the signal ratio in the repeat runs, not every such curve was filed as active; the % refers to the signal ratio)
Method in brief: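 In a 1536-well cell format, compounds were added 4 h after seeding GR-bla HeLa cells, together with dexamethasone at 5 nM final; reporter activity was measured by FRET-substrate fluorescence following 18 h at 37 C.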

[11] = qHTS assay to identify small molecule antagonists of the glucocorticoid receptor (GR) signaling pathway - cell viability counter screen (AID 720693); also: nearly all actives have a fitted effect of over 55% in size
[12] = qHTS assay for identifying genotoxic compounds that show differential cytotoxicity against isogenic chicken DT40 cell lines with known DNA damage response pathways - wild type cell line (AID 743012); also: nearly all actives have a fitted effect of over 60% in size
Method in brief: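 Viability of DNA repair-proficient chicken DT40 cells was assessed by CellTiter-Glo luminescence following 40 h compound exposure at 37 C/5% CO2.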

[13] = qHTS assay for identifying genotoxic compounds that show differential cytotoxicity against isogenic chicken DT40 cell lines with known DNA damage response pathways - Rev3 mutant cell line (AID 743014); also: nearly all actives have a fitted effect of over 55% in size
[14] = qHTS assay for identifying genotoxic compounds that show differential cytotoxicity against isogenic chicken DT40 cell lines with known DNA damage response pathways - Rad54/Ku70 mutant cell line (AID 743015); also: nearly all actives have a fitted effect of over 60% in size
[15] = qHTS assay to identify small molecule antagonists of the androgen receptor (AR) signaling pathway - cell viability counter screen (AID 743033; also: nearly all actives have a fitted effect of over 45% in size)
[16] = qHTS assay to identify small molecule antagonists of the androgen receptor (AR) signaling pathway using the MDA cell line - cell viability counter screen (AID 743041; also: nearly all actives have a fitted effect of over 45% in size)
Method in brief: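 qHTS viability read-out; MDA-kb2 AR-luc; R1881-stimulated; 16 h exposure at 37C, 0% CO2; CellTiter-Fluor, 30 min; fluorescence intensity.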

[17] = qHTS assay to identify small molecule antagonists of the thyroid receptor (TR) signaling pathway - cell viability counter screen (AID 743064); also: nearly all actives have a fitted effect of over 50% in size
Method in brief: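 CellTiter-Fluor readout, 30 min at 37 °C/5% CO2, following 23.5 h incubation of GH3.TRE-Luc cells with test compound and 1 nM T3 (final).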

[18] = biological target: Androgen receptor (Homo sapiens) (UniProt P10275); assay: qHTS assay to identify small molecule antagonists of the androgen receptor (AR) signaling pathway (AID 743035; active = well fitted inhibition curve with a large enough effect in the signal ratio in the repeat runs, not every such curve was filed as active; the % refers to the signal ratio)
Method in brief: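 Reporter HEK293 cells were exposed to compounds and R1881 overnight (16 h, 37C); beta-lactamase activity was then quantified by FRET fluorescence.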

[19] = biological target: Androgen receptor (Homo sapiens) (UniProt P10275); assay: qHTS assay to identify small molecule agonists of the androgen receptor (AR) signaling pathway using the MDA cell line (AID 743040; also: nearly all actives have a fitted effect of over 20% in size)
Method in brief: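 Agonist activity is measured as luciferase luminescence in human MDA-kb2 cells whose MMTV reporter responds to both AR and GR. Compounds in DMSO incubate 16 h at 37C, 0% CO2, and ONE-Glo is read after 30 min.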

[20] = biological target: Androgen receptor (Homo sapiens) (UniProt P10275); assay: qHTS assay to identify small molecule antagonists of the androgen receptor (AR) signaling pathway using the MDA cell line (AID 743042; also: nearly all actives have a fitted effect of over 55% in size)
Method in brief: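 MDA-kb2 cells (human breast carcinoma, stably carrying an MMTV-luciferase reporter responsive to AR and GR) were plated at 3,000 cells/well and preincubated 5 hr at 37C, then given compound plus R1881 agonist for 16 h. ONE-Glo luminescence was read.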

Measured: Potency

Androgen receptor (Homo sapiens), sequence (P10275 whole entry, looked up): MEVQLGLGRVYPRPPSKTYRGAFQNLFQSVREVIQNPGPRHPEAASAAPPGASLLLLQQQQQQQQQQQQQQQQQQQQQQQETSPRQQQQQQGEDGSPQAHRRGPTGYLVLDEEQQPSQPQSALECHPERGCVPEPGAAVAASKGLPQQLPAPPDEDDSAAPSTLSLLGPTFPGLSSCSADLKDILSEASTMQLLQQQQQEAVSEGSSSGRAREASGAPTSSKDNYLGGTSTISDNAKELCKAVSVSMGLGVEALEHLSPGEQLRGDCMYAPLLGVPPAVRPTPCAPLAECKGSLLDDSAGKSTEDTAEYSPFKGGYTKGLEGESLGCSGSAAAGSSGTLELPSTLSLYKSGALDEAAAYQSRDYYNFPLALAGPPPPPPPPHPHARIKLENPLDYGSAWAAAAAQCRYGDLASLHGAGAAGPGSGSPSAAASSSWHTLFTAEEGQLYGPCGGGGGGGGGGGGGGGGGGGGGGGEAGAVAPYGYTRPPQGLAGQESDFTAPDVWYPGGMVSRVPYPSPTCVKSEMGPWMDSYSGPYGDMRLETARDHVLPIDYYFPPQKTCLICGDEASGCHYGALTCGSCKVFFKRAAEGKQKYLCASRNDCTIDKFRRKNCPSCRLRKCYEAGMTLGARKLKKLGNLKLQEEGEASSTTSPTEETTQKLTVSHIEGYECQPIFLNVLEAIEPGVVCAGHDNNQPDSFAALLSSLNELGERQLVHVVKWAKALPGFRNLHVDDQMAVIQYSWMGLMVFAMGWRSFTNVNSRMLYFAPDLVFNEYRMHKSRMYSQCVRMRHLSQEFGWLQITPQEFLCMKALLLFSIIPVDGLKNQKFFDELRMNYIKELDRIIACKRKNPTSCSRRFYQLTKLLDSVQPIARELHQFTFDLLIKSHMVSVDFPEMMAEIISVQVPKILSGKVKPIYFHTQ
Glucocorticoid receptor (Homo sapiens), sequence (P04150 whole entry, looked up): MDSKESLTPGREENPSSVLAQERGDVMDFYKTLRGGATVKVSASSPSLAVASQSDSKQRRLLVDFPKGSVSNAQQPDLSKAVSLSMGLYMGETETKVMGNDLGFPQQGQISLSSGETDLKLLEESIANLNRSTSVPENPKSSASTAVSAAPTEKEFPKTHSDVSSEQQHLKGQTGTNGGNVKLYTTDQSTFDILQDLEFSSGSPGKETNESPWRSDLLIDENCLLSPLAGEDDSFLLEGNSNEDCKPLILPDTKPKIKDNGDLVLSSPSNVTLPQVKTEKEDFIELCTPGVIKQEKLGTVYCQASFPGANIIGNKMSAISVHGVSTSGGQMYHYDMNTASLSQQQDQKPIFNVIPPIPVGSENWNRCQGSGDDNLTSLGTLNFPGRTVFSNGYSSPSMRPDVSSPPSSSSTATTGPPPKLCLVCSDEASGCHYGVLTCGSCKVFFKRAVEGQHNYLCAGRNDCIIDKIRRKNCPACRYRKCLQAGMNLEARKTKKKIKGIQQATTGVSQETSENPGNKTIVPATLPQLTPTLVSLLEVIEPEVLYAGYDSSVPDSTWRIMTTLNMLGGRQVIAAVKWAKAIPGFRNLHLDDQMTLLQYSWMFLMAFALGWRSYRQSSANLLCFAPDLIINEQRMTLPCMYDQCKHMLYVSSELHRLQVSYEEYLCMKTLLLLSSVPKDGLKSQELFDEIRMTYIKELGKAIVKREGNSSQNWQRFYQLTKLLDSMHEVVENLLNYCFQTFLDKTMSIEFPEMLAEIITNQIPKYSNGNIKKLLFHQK

O=C(O)c1cc(C(=O)O)cc(C(=O)O)c1
not listed: [18] | [19] | [20]
inactive: all other assays above

O=C(CO)[C@@H](O)[C@H](O)[C@@H](O)CO
not listed: [18] | [19] | [20]
inactive: all other assays above

CC12CCC(C(=O)C1=O)C2(C)C (stereo not drawn)
not listed: [17] | [18] | [19] | [20]
inactive: all other assays above

[K+]
not listed: [13] | [16] | [18] | [19] | [20]
inactive: all other assays above

CCOc1ccccc1OCC
not listed: [18] | [19] | [20]
inactive: all other assays above

O=C1NC(=O)C2CC=CCC12 (stereo not drawn)
not listed: [18] | [19] | [20]
inactive: all other assays above

C[N+]1(C)[C@@H]2CC(OC(=O)[C@H](CO)c3ccccc3)C[C@H]1[C@@H]1O[C@@H]12 (stereo partly drawn)
not listed: [17] | [18] | [19] | [20]
inactive: all other assays above

CCCCc1ccc2c(n1)[C@@H](c1ccc(OC)cc1C[C@H](C)C(=O)O)[C@H](C(=O)O)[C@H]2c1ccc2c(c1)OCO2
not listed: [18] | [19] | [20]
inactive: all other assays above

CC(=O)C1CCCCC1=O (stereo not drawn)
not listed: [17] | [18] | [19] | [20]
inactive: all other assays above

CC/C=C\CCOC(C)OCC (stereo not drawn)
not listed: [13] | [18] | [19] | [20]
inactive: all other assays above

CC(C)NNC(=O)c1ccncc1
not listed: [13] | [16]
inactive: all other assays above

CC(=O)NC(=O)c1ccccc1O
not listed: [18] | [19] | [20]
inactive: all other assays above

C=CN1CCCCCC1=O
not listed: [16] | [18] | [19] | [20]
inactive: all other assays above

C1CCC2=NCCCN2CC1
not listed: [17] | [18] | [19] | [20]
inactive: all other assays above

CCN1C=CN(C)C1C (stereo not drawn)
not listed: [18] | [19] | [20]
inactive: all other assays above

Reference: PubChem BioAssay (Tox21)
